According to PubChem BioAssay AID463173 (ICCB-Longwood Screening Facility, Harvard Medical School, 2010):
About 4,300 (8.3%) of roughly 52,000 compounds were called active. No stated cut-off is given here; in the data, active means survival mostly below about 52% (no sharp cut-off); inactive means mostly above about 56%. This excerpt belongs to a sample that is enriched for actives.

test system: DeltatarO mutant; assay: S. aureus survival, RN4220 and DeltatarO strains – OD600, teichoic acid synthesis inhibitors, primary screen (AID 463173); settings: S. aureus RN4220 wild type/DeltatarO growth, OD600, 18 h, active compounds read low, screened at 18.75 µg/mL (by protocol)

SMILES	survival
Cc1cccc(OC(=O)c2snnc2C)c1	88% (inactive)
Cc1cccc(N2CCN(c3ncnc4c3nc3n4CCCCC3)CC2C)c1 (stereo not given)	101% (inactive)
COc1ccccc1C(=O)Nc1cc2c(cc1N1CCCC1)n(C)c(=O)c(=O)n2C	89% (inactive)
COc1ccc(-c2noc(CC(=O)N(C)c3ccccc3F)n2)cc1	87% (inactive)
Cn1nc(-c2ccc(OCC(=O)Nc3ccccc3)cc2)c2ccccc2c1=O	47% (inactive)
CCc1ccc(-c2cn3c(n2)sc2cc(C(=O)NC4CCCCCC4)ccc23)cc1	79% (inactive)
O=C(NCCc1cccs1)c1ccc(Cn2c(SCc3ccccc3)nc3cccnc32)cc1	99% (inactive)
COc1cc(C(CC(=O)NCc2ccccc2)N2Cc3ccccc3C2=O)cc(OC)c1OC (stereo not given)	135% (inactive)
O=C(CSc1nc2c([nH]c3ccccc32)c(=O)n1-c1ccccc1)N1CCc2ccccc21	101% (inactive)
COc1ccc(CCn2cc3c(c2-c2ccccc2Br)c(=O)n(C)c(=O)n3C)cc1OC	67% (inactive)
O=C(Nc1ccc(F)c(F)c1)c1cc(S(=O)(=O)NC2CCCCCC2)ccc1F	54% (inactive)
Cc1sc(-c2cc3c([nH]c2=O)CC(c2ccccc2)CC3=O)nc1-c1ccc(Cl)cc1 (stereo not given)	73% (inactive)
COC(=O)Nc1c(-c2ccccc2)nc2ccc(C)cn12	74% (inactive)
Cc1nc2ccccn2c(=O)c1NC(=O)c1cccc(F)c1	71% (inactive)
CCOc1ccc(C=Nc2ccc3c(c2)ncn3C)cc1	96% (inactive)
COc1ccccc1NC(=O)CC(C)n1nc(C)cc1C (stereo not given)	67% (inactive)
Cc1nc2ccn(Cc3cccs3)c(=O)c2cc1C(=O)NCc1ccc(Br)cc1	70% (inactive)
CCS(=O)(=O)Nc1ccc(-c2cn3ccsc3n2)cc1	17% (active)
Cc1ccc(C(=O)CSc2nc(-c3ccccc3)nc3c2CCCC3)c(C)c1	47% (inactive)
COc1ccc(-c2cn3cccnc3n2)cc1NC(=O)Nc1ccc(Cl)cc1	84% (inactive)

SMILES	survival
COc1ccc(N(C(=O)c2snc(C(N)=O)c2N)C(C(=O)NCc2ccc(F)cc2)c2ccc(C)o2)c(OC)c1 (stereo not given)	67% (inactive)
CCC(C(=O)N1CCN(c2cc(C)ccc2C)CC1)n1nc(C)n2c(cc3occc32)c1=O (stereo not given)	43% (active)
O=C(NCc1ccccc1Br)c1cnc2sc(N3CCCCCC3)nn2c1=O	94% (inactive)
COC(=O)c1cccc(CN2C(=O)SC(Nc3ccccc3C)C2=O)c1 (stereo not given)	133% (inactive)
Cc1cc2oc(C(=O)Nc3sc4c(c3C(=O)NCC3CCCO3)CCC4)cc(=O)c2cc1C (stereo not given)	36% (active)
CC1=C(c2ccc(C)c(C)c2)S(=O)(=O)N=C1N1CCC(C(=O)NCc2ccccc2C)CC1	76% (inactive)
Cc1cccc(N2CCN(C(=O)C3CCN(C(=O)c4cc5sccc5n4C)CC3)CC2)c1C	53% (inactive)
CCOc1ccc(C(=O)NCC(c2ccco2)S(=O)(=O)c2ccc(C)cc2)cc1 (stereo not given)	88% (inactive)
CCOc1ccc(/C=C/C(=O)Nc2sc3c(c2C(=O)OC)CCC3)cc1	75% (inactive)
CC(C)COc1ccc(-c2nnn(CC(=O)N3C(C)CCCC3C)n2)cc1 (stereo not given)	69% (active)
COc1ccc(CNc2nc3c(c(=O)n(C)c(=O)n3C)n2Cc2ccccc2Cl)cc1	65% (inactive)
O=C(CN(c1ccc(Cl)c(C(F)(F)F)c1)S(=O)(=O)c1ccccc1)N1CCc2ccccc2C1	42% (inactive)
O=C(O)c1ccc(NC(=O)c2cn(-c3ccccc3)nc2-c2ccc(Br)cc2)cc1	24% (active)
O=C(CCOc1ccccc1)N(Cc1cccnc1)c1nc2c(F)cc(F)cc2s1	97% (inactive)
O=C(c1ccc2c(c1)N(Cc1ccccc1F)C(=O)c1ccccc1S2(=O)=O)N1CCCCCC1	73% (inactive)
Cc1ccc(C(=O)Nc2onc3c2CCCC3)cc1	46% (active)
COc1ccc(-c2cc(=O)oc3c4c(ccc23)OCN(Cc2cccc(OC)c2)C4)cc1	38% (active)
COC(=O)c1scc(-c2ccc(C)cc2)c1S(=O)(=O)N1CCN(c2ccc(F)cc2)CC1	-4% (active)
Cc1ccc(CNC(=O)C2CCN(S(=O)(=O)c3ccc(F)cc3)CC2)cc1	62% (inactive)
Cc1ccc(Cl)cc1N1CCN(C(=O)c2cc(S(=O)(=O)N3CCCC3)c[nH]2)CC1	88% (inactive)

SMILES	survival
CCOc1ccc(C(=O)Nc2ccc(-c3nc4cc(C(C)C)ccc4o3)cc2)cc1Cl	65% (inactive)
CCOc1ccc(NCc2n[nH]c(=S)n2-c2ccc(C)cc2)cc1	90% (inactive)
COc1ccc(NC(=O)CCCc2nnc3n(C(C)C)c(=O)c4sccc4n23)cc1Cl	93% (inactive)
Cn1cnc(S(=O)(=O)N2CCC(C(=O)N3CCN(c4ccccc4F)CC3)CC2)c1	75% (inactive)
Cc1cccc(Cn2nnc3c(=O)[nH]c(C4CCN(C(=O)c5ccccc5F)CC4)nc32)c1	46% (inactive)
O=c1cc(-c2ccccc2)nc(SCc2nc(-c3ccc(C(F)(F)F)cc3)no2)[nH]1	188% (inactive)
COc1ccc(NC(=O)CC2C(=O)N(c3cccc(OC)c3)C(=O)N2Cc2cccnc2)cc1 (stereo not given)	94% (inactive)
Cc1cc(C)c(S(=O)(=O)NCc2csc(-c3ccccc3)n2)c(C)c1	34% (active)
Cc1ccc(C(c2ccccc2)c2c(C)[nH]c3ccccc23)s1 (stereo not given)	26% (active)
COC(=O)c1ccc(NC(=O)C(=O)NCC(c2cccnc2)N2CCc3ccccc32)cc1 (stereo not given)	34% (active)
COc1ccccc1NC(=O)CN1C(=O)c2cccc3cccc1c23	62% (inactive)
CCOC(=O)c1cnn(-c2cccc(Cl)c2)c1C1CCN(C(=O)OC(C)(C)C)CC1	55% (active)
O=C(NCCc1ccncc1)Nc1c[nH]c2ccccc2c1=O	89% (inactive)
O=C(NCCSCc1cccc(Cl)c1)C1CCN(S(=O)(=O)Cc2ccccc2)CC1	63% (inactive)
CCOc1ccc(C(=O)C(CC(CN2CCOCC2)C(=O)c2ccc(OCC)cc2)CN2CCOCC2)cc1 (stereo not given)	104% (inactive)
CC(C)Oc1ccc(C(=O)N(Cc2ccco2)Cc2cccs2)cc1	36% (active)
Cc1nc2c(c(C)nn2-c2ccccc2)c(C)c1CCC(=O)NCc1ccccc1	70% (inactive)
CCCNC(=O)CSc1nc(-c2ccccc2)cc(C(F)(F)F)n1	77% (inactive)
COc1ccc(OC)c(NC(=O)CSc2cn(CC(=O)N3CCCCCC3)c3ccccc23)c1	85% (inactive)
Cc1ccc2c(c1)c(=O)c1ccccc1n2CCCC(=O)Nc1ccc(Cl)c(Cl)c1	45% (active)
